# From PubChem BioAssay (NCI)
# About 79,000 compounds went through this panel and 15% of them were active in at least one assay; those are over-represented in the sample as a whole. A number with no mark means an inactive call. Calls of active or inactive are those of the source. No stated cut-off is given here; in the data, active means growth inhibition above about 70%; inactive means the rest.
# Legend:
# [1] = NCI Yeast Anticancer Drug Screen. Data for the rad50 strain (AID 155);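 further: 0% = growth of vehicle-only cultures of the same strain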; conditions: S. cerevisiae rad50 strain growth inhibition, active compounds read high
# Procedure, shortened: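 A DNA repair-deficient yeast mutant serves as the test organism; compound-induced growth inhibition is calculated against vehicle-treated cells.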
# [2] = NCI Yeast Anticancer Drug Screen. Data for the mec2-1 strain (AID 157); conditions: S. cerevisiae mec2-1 strain, active compounds read high
# Procedure, shortened: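 Yeast mec2-1 mutant treated with compound. Readout: growth inhibition vs vehicle controls.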
# [3] = NCI Yeast Anticancer Drug Screen. Data for the sgs1 mgt1 strain (AID 161);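 further: 0% = growth of cultures given vehicle only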; conditions: S. cerevisiae sgs1 mgt1 strain, active compounds read high
# Procedure, shortened: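 Read-out: growth inhibition vs vehicle controls. Cells: mutant yeast strain deficient in DNA damage repair.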
# [4] = NCI Yeast Anticancer Drug Screen. Data for the cln2 rad14 strain (AID 165);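 further: 0% = growth equal to vehicle treated cultures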; conditions: S. cerevisiae cln2 rad14 strain, active compounds read high
# Procedure, shortened: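 cln2 rad14 yeast strain; compound exposure; growth inhibition read vs vehicle controls.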
# [5] = NCI Yeast Anticancer Drug Screen. Data for the bub3 strain (AID 167); conditions: S. cerevisiae bub3 mutant strain, active compounds read high
# Procedure, shortened: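 Inhibition values come from growth of compound-treated mutant yeast normalised to vehicle-treated controls.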
# [6] = NCI Yeast Anticancer Drug Screen. Data for the mlh1 rad18 strain (AID 175); conditions: S. cerevisiae mlh1 rad18 strain growth inhibition, active compounds read high
# Procedure, shortened: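 Yeast w/ defined DNA-repair lesions; compound exposure; growth vs vehicle controls → % inhibition.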
# [7] = at 5.0 µM (retest, dose inferred, filed as 0.5)
# [8] = at 50.0 µM (retest, dose inferred, filed as 5.0)
Compound,"growth inhibition [1, 7]","growth inhibition [1, 8]",growth inhibition ([1]; at 50.0 µM),"growth inhibition [2, 7]","growth inhibition [2, 8]",growth inhibition ([2]; at 50.0 µM),"growth inhibition [3, 7]","growth inhibition [3, 8]",growth inhibition ([3]; at 50.0 µM),"growth inhibition [4, 7]","growth inhibition [4, 8]",growth inhibition ([4]; at 50.0 µM),"growth inhibition [5, 7]","growth inhibition [5, 8]",growth inhibition ([5]; at 50.0 µM),"growth inhibition [6, 7]","growth inhibition [6, 8]",growth inhibition ([6]; at 50.0 µM)
O=c1cccccc1[O-].O=c1cccccc1[O-].O=c1cccccc1[O-].[La+3],87% (active),87% (active),90.8% (active),52%,52%,91.8% (active),92% (active),92% (active),87.5% (active),59%,59%,89.8% (active),26%,26%,90.7% (active),74% (active),74% (active),88.6% (active)
Clc1ccc(C(CCc2ccc(Br)cc2)Cn2ccnc2)c(Cl)c1 (stereo not given),94% (active),99% (active),99.4% (active),82% (active),99% (active),99.5% (active),87% (active),99% (active),59.7%,72% (active),99% (active),99.5% (active),91% (active),99% (active),99.2% (active),71% (active),98% (active),99.5% (active)
BrCN(CBr)c1ccc2c(c1)Cc1cc(Br)ccc1-2,4%,-4%,70.4% (active),-3%,-4%,28.4%,1%,1%,64.8%,7%,11%,-1.35%,1%,-2%,25.8%,3%,-7%,74.3% (active)
CCCCc1c2c(nc3c1CC/C(=C\c1ccccc1)C3=O)CCCC2,-23%,97% (active),65.8%,-7%,98% (active),48.5%,-11%,97% (active),69.6%,-1%,97% (active),38%,-1%,98% (active),54%,-19%,97% (active),49.7%
CC(C)SC(=S)Nc1ccc(Cl)cc1,-5%,92% (active),97.8% (active),-1%,98% (active),99% (active),8%,88% (active),97% (active),-18%,64%,96.8% (active),0%,91% (active),99% (active),5%,96% (active),98.9% (active)
O=C1/C(=C/c2ccccc2)CN(C(=O)C(F)(F)F)C/C1=C\c1ccccc1,63%,84% (active),65.3%,43%,80% (active),40%,52%,94% (active),46%,41%,78% (active),42.2%,53%,93% (active),55.1%,66%,92% (active),53.6%
CSC(=S)CC(O)[C@@H]1CC2c3ccccc3C1c1ccccc12 (stereo not given in full),-5%,94% (active),76.7% (active),1%,93% (active),84.3% (active),1%,93% (active),65.7%,2%,92% (active),79.7% (active),17%,93% (active),77% (active),5%,93% (active),71.5% (active)
CC(=O)OC(CCl)C(C)[N+](=O)[O-] (stereo not given),7%,91% (active),90.8% (active),5%,96% (active),98.5% (active),7%,75% (active),46.6%,6%,83% (active),36.9%,6%,99% (active),97.7% (active),5%,86% (active),43.4%
CN(C)CC(O)c1cc(-c2ccc(Cl)cc2)nc2c(Cl)cc(Cl)cc12 (stereo not given),11%,99% (active),99.2% (active),12%,99% (active),99.4% (active),41%,99% (active),99.5% (active),9%,97% (active),99.3% (active),8%,99% (active),99.5% (active),46%,99% (active),99.4% (active)
Cc1ccc2ccc3ccc(C)nc3c2n1,94% (active),93% (active),95.1% (active),92% (active),94% (active),96.3% (active),93% (active),96% (active),96.5% (active),91% (active),89% (active),94.3% (active),96% (active),94% (active),97% (active),94% (active),94% (active),95.8% (active)
